{"source": "PubChem BioAssay AID488969", "about": "(Vanderbilt High Throughput Screening Facility, 2010)", "note": "Over roughly 110,000 compounds, “z-score” has its median near -0.1; the highest 2% begin near 2. This is one part of a sample in which the highest values are shown more often than they occur. Active and inactive are the calls of the source.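 The calls were made as follows: active = z-score in the third read window above 3 or below -3; inactive = the rest.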", "data": [{"biological_target": "Metabotropic glutamate receptor 8 (Rattus norvegicus) (UniProt P70579)", "sequence (P70579 whole entry, looked up)": "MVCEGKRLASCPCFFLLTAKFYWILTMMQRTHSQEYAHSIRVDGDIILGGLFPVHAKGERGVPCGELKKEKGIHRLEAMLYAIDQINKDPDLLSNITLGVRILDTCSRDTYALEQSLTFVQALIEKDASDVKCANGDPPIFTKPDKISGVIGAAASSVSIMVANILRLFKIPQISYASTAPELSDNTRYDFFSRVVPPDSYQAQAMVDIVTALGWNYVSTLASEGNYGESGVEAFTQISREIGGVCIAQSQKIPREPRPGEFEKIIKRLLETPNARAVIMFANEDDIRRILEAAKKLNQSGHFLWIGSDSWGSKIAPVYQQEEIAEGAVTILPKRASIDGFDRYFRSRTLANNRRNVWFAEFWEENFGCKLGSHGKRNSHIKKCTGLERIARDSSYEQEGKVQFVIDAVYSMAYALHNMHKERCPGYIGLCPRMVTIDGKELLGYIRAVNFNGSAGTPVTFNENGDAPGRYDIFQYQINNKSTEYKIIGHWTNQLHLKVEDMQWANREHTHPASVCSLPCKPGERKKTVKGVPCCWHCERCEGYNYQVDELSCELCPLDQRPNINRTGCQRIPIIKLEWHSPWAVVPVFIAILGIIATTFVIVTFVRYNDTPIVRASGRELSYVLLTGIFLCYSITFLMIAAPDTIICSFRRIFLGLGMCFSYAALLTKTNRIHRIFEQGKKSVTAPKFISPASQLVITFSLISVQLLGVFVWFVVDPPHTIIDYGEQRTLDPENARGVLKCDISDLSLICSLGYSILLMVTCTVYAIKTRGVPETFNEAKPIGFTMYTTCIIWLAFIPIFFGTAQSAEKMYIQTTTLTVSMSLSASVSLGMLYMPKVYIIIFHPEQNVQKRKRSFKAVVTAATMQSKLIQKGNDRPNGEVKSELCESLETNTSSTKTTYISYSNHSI", "experiment": "rat mGluR8 modulators via GIRK flux, primary screen, cell-based, thallium flux, HTS (AID 488969)", "conditions": "HEK293 rat mGluR8, GIRK (G protein-gated inwardly rectifying potassium channel) thallium flux, FluoZin2; at 10 µM; stronger effect = higher value; submaximal glutamate (EC20) added with thallium", "values": [{"smiles": "Cc1ccc(CNC(=O)C2C3C=CC4(CN(Cc5cccnc5)C(=O)C24)O3)cc1", "note": "(centres undefined)", "z-score": -0.0986}, {"smiles": "NC1=NC(=O)/C(=C/c2cccs2)S1", "z-score": -0.848}, {"smiles": "COc1ccc(CNCCC(c2ccc(F)cc2)c2ccc(OC)cc2)cc1", "note": "(centres undefined)", "z-score": "3.72 (active)"}, {"smiles": "O=C(NC1CCCC1)C1CCN(c2nccs2)CC1", "z-score": 0.382}, {"smiles": "CCCCOC(=S)NC(=O)c1sc2ccccc2c1Cl", "z-score": "17.3 (active)"}, {"smiles": "CCc1nc(SCc2nnc(-c3ccc(C)cc3)o2)c2c(C)c(C)sc2n1", "z-score": 2.26}, {"smiles": "CS(=O)(=O)N1CCC(C(=O)Nc2ccc3c(c2)OCCO3)CC1", "z-score": 0.0973}, {"smiles": "Cc1onc(-c2ccccc2)c1C(=O)NNC(=S)NC(=O)c1ccc(Cl)cc1Cl", "z-score": 0.272}, {"smiles": "COc1ccc(Cn2c(O)cc(=O)[nH]c2=O)cc1", "z-score": 0.277}, {"smiles": "CCCOC(=O)c1ccc(NC(=O)Oc2ccccc2)cc1", "z-score": 0.454}, {"smiles": "COc1cccc(NC(=O)c2ocnc2C)c1", "z-score": -0.0866}, {"smiles": "O=C(Nc1ccc(F)cc1F)c1ccc(-n2cncn2)nc1", "z-score": -0.0309}, {"smiles": "CN(C)S(=O)(=O)N(CC(=O)Nc1ccccc1F)c1ccccc1", "z-score": 0.148}, {"smiles": "Cc1snc2sc(C(=O)c3ccc(Br)cc3)c(N)c12", "z-score": -0.378}, {"smiles": "Cc1ccc(C)c(OCC(=O)Nc2nc3ccc([N+](=O)[O-])cc3s2)c1", "z-score": 0.0186}, {"smiles": "O=c1c2ccccc2sc2ccc(Cl)cc12", "z-score": -0.316}, {"smiles": "CCn1c2ccccc2c2cc(N)ccc21", "z-score": -0.216}, {"smiles": "CCCN(CC(=O)Nc1cc(Cl)cc(Cl)c1)CC(=O)Nc1ccc(F)c(F)c1F", "z-score": -0.209}, {"smiles": "CCOC(=O)C1=C(C)OC(N)=C(C#N)C1c1cncc(-c2ccc(F)cc2)c1", "note": "(centres undefined)", "z-score": 2.92}, {"smiles": "CC(C)CC(=O)NC(=S)Nc1nc(-c2ccccc2)cs1", "z-score": 0.855}, {"smiles": "C=CCSc1[nH]c(=O)cc(C)c1C(N)=O", "z-score": 0.533}, {"smiles": "COCCCNS(=O)(=O)c1ccc(SC)cc1", "z-score": -0.232}, {"smiles": "O=C(Nc1ccc(F)cc1F)c1ccco1", "z-score": -0.0416}, {"smiles": "Cc1ccc(-n2[nH]c(C)c(C=Nc3cc(C)ccn3)c2=O)cc1", "z-score": "10.6 (active)"}, {"smiles": "N#Cc1c(N)sc2c1CCN(CCc1ccccc1)C2", "z-score": 0.208}, {"smiles": "O=C(NC(Nc1nc2ccc([N+](=O)[O-])cc2s1)(C(F)(F)F)C(F)(F)F)c1cccnc1", "z-score": 0.978}, {"smiles": "COc1ccccc1N1CCN(C(CNC(=O)c2ccc3c(c2)OCO3)c2cccnc2)CC1", "note": "(centres undefined)", "z-score": 0.0309}, {"smiles": "CCCC1COC(Cn2cncn2)(c2ccc(C)cc2)O1", "note": "(centres undefined)", "z-score": "10.6 (active)"}, {"smiles": "O=C1CCCC2=C1C(c1ccncc1)c1c(nc(SCc3ccccc3)[nH]c1=O)N2", "note": "(centres undefined)", "z-score": -1.55}, {"smiles": "CC(=O)Nc1nc2ccccc2n1CCN(C)C", "z-score": -0.911}, {"smiles": "O=C(Nc1nnc(C2=COCCO2)o1)c1ccc(Cl)cc1", "z-score": 0.709}, {"smiles": "O=C(O)c1ccc2c(c1)ncn2C1CCCCCC1", "z-score": 0.321}, {"smiles": "Cc1ccc(Oc2ncc(CN3CC(C)OC(C)C3)s2)cc1", "note": "(centres undefined)", "z-score": -0.107}, {"smiles": "O=C(NNc1c2ccccc2nc2ccccc12)c1ccc(O)cc1", "z-score": 2.21}, {"smiles": "Cn1c(=O)c(NC(=O)c2ccccc2)c2n(c1=S)CCCCC2", "z-score": -0.181}, {"smiles": "COCCCNC(=O)c1cccc(NC(=O)c2ccccc2)c1", "z-score": -0.13}, {"smiles": "O=C(c1ccc(Cl)c([N+](=O)[O-])c1)N(Cc1ccccc1)C1CCS(=O)(=O)C1", "note": "(centres undefined)", "z-score": 2}, {"smiles": "COc1cc(NC(=O)c2ccc(C)cc2)c(OC)cc1NC(=O)CN1CCCCC1", "z-score": 2.37}, {"smiles": "CCc1ccc(CNc2ccc(N3CCN(C(C)=O)CC3)cc2)cc1", "z-score": 0.968}, {"smiles": "NC(=O)C1(NC(=O)[C@@H]2CC3(CC(c4cccc(NC(=O)[C@@H]5CCC(=O)N5)c4)=NO3)CN2C(=O)Cc2ccc(C(F)(F)F)cc2)CC1", "note": "(some centres undefined)", "z-score": -0.279}, {"smiles": "Nc1nc2n(n1)C(c1ccco1)CC(c1ccccc1)N2", "note": "(centres undefined)", "z-score": -0.0773}, {"smiles": "Cc1ccc(Nc2cc(C)nn2-c2nc(C)cc(=O)[nH]2)cc1", "z-score": "16.4 (active)"}, {"smiles": "CC(C)CCn1c(Oc2ccccc2Cl)nc2c1c(=O)n(C)c(=O)n2C", "z-score": -0.1}, {"smiles": "C=CCn1c(-c2csc(-c3ccccc3)n2)n[nH]c1=S", "z-score": 0.103}, {"smiles": "CC(C)c1nc(N2CCOCC2)c(C#N)c2c1CCC2", "z-score": 0.532}, {"smiles": "CC(C)Cn1cnc2sc3c(c2c1=N)CCCC3", "z-score": "3.07 (active)"}, {"smiles": "O=C1CSC(=Nc2ccccc2)N1", "z-score": -0.108}, {"smiles": "COc1ccc(C(C(=O)NC(C)(C)C)N(CC2CCCO2)C(=O)CCC(=O)Nc2cc(C)on2)cc1", "note": "(centres undefined)", "z-score": -0.202}, {"smiles": "COc1cccc(-c2nc(-c3ccc(NC(=O)Cc4ccccc4OC)cc3)no2)c1", "z-score": 0.363}, {"smiles": "COc1ccc(C(=O)NC(=S)N2CC(C)OC(C)C2)cc1", "note": "(centres undefined)", "z-score": 0.0339}, {"smiles": "Cc1ccccc1OCC(=O)NC1=NCCS1", "z-score": 0.0476}, {"smiles": "CCOC(=O)Cc1csc(NC(=S)NC(=O)CC(C)C)n1", "z-score": 1.27}, {"smiles": "CCc1ccc2c(c1)C1(NN=C(c3ccccc3)S1)C(=O)N2", "note": "(centres undefined)", "z-score": 0.104}, {"smiles": "O=C(NCc1ccccc1Cl)c1ccccc1Oc1ccccc1", "z-score": -0.412}]}]}
